Source: PubChem
LASV entry inh = inhibitors of Lassa virus binding or entry into cells. Lassa virus pseudotyped entry inhibition, cell-based qHTS. Potency, µM (titrated, usually from 49.2 µM), usual class: inhibitors. hit rate 4.1% among 18,000. AID 720533
Marburg entry = inhibitors of Marburg virus binding or entry into cells. AID 720532. Marburg virus pseudotype entry/binding inhibition, cell-based. hit rate 6.5% among 18,000. Potency, µM (series often up to 49.2 µM), hits mostly inhibitors
Of the large screens only hits and unclear results are named; the others gave an inactive call; ! = repeats disagree. Rows were chosen to be rich in hits. Some 8% of all compounds tested hit in one or more screens of this group. Calls follow the shape of the full dose curve; tested in HEK293 cells.

COC(=O)N[C@@H](C=Cc1ccco1)[C@]1(C(=O)OC)CCCC1=O	none
COc1ccc(C=CNC(=O)c2ccc(OC)cc2)cc1	none
O=S(=O)(O)c1ccc2nc(-c3ccccc3)[nH]c2c1	LASV entry inh inconclusive
CC[N+](CC)(CCCNC1=CC(=O)C(NCCC[N+](CC)(CC)Cc2ccccc2)=CC1=O)Cc1ccccc1	none
Fc1ccc([C@H]2CCNCC2COc2ccc3c(c2)OCO3)cc1 (stereo partly specified)	Marburg entry 10µM
C=C(C)C(=O)C=CCCCC=CC(=O)OCC	none
O=C(Nc1n[nH]c2nc(-c3ccco3)ccc12)C1CC1	none (no result: LASV entry inh)
OC(CN1CCN(c2cccc(Cl)c2)CC1)C(c1ccccc1)c1ccccc1 (stereo unspecified)	LASV entry inh 28µM, Marburg entry 35µM
Oc1ccc(Cl)cc1	none
O=C(NCCCN1CCCCCC1)C(c1ccccc1)C1CCCCC1 (stereo unspecified)	LASV entry inh inconclusive, Marburg entry 10µM
CN1CCN(c2ncnc3ccc(-c4ccccc4C#N)cc23)CC1	none
CC(C)NC[C@@H](O)COc1cccc2ccccc12	Marburg entry inconclusive
COc1cc2c(cc1OC)C(=O)C(CC1CCN(Cc3ccccc3)CC1)C2 (stereo unspecified)	Marburg entry inconclusive
COc1ccc(-c2nc3cc(C)ccc3cc2CN(C(=O)c2cccs2)C2CC2)cc1OC	LASV entry inh inconclusive
c1ccc2c(c1)OCC(C1=NCCN1)O2 (stereo unspecified)	LASV entry inh inconclusive, Marburg entry 14µM
CN(C)CCOC(=O)COc1ccc(Cl)cc1	none
CN[C@@H]1[C@@H](O)[C@@H](O[C@@H]2[C@@H](O)[C@H](O[C@H]3O[C@H](CN)[C@@H](O)[C@H](O)[C@H]3O)[C@@H](N)C[C@H]2NC(=O)C(O)CN)OC[C@]1(C)O (stereo partly specified)	none
COc1cccc([C@H]2Oc3ccc(OC)cc3C(=NOCC[C@@H]3C=C[C@H](OC(C)=O)[C@@H](COC(C)=O)O3)[C@H]2O)c1	none (no result: LASV entry inh)
Cc1[nH]ccc2c1[nH]c1cc(=O)ccc12	LASV entry inh inconclusive, Marburg entry 13µM
C[C@H]1N[S+](=O)([O-])c2ccc(Br)cc2O[C@@H]1c1ccccc1	none
CN1[C@@H]2CC[C@H]1CC(OC(=O)c1c[nH]c3ccccc13)C2 (stereo partly specified)	LASV entry inh inconclusive, Marburg entry 20µM!
CCOC(=O)C1=CN(CCC=C(C)C)C(=O)NC1c1ccccc1 (stereo unspecified)	none
C=CCOP1(=O)O[C@H](CC=C)C[C@H](CC=C)O1 (stereo partly specified)	Marburg entry inconclusive
O=C(O)c1ccc(OCCCOc2ccc(C(=O)O)cc2)cc1	none
Cc1c(-c2ccc(O)cc2)nn(-c2ccc(O)cc2)c1-c1ccc(OCCN2CCCCC2)cc1	LASV entry inh 32µM, Marburg entry 4µM
CCCNC(=O)OC[C@H]1O[C@H](CCON=C(C)CCN2CCCc3nc(C)c(C)cc32)C=C[C@H]1Oc1ccc(OC)cc1	Marburg entry inconclusive
NS(=O)(=O)c1ccc(-c2ccc3c(NC(=O)C4CC4)n[nH]c3c2)cc1	none
CCCCCCN1C[C@@H](O)[C@H](n2cc(COC(=O)c3ccccc3)nn2)C[C@H]1c1ccc(Cl)cc1	none
O=c1c(O)c(-c2cc(O)c(O)c(O)c2)oc2cc(O)cc(O)c12	Marburg entry 11µM
COC(=O)N[C@@H](c1ccc(Cl)cc1)C(C(C)=O)C(=O)OC (stereo partly specified)	none
Cc1cc2c(nc1C)CCCN2CC(O)CN1CCCc2nc(-c3ccc(Br)cc3)ccc21 (stereo unspecified)	Marburg entry inconclusive
Cc1cc2oc(=O)cc(-c3ccccc3)c2c(C)c1-c1ccc(CO)cc1	LASV entry inh 11µM
NCCCCCCCCCCNS(=O)(=O)c1cccc2c(Cl)cccc12	LASV entry inh inconclusive
O=C(NCc1ccccc1)c1ccc(-c2ccccc2C(F)(F)F)o1	LASV entry inh 11µM
CC(C)c1c(C(=O)NCCN2CCOCC2)cnn1-c1nccc(-c2cccs2)n1	none
CCCCCCN1C[C@@H](O)[C@H](n2cc(C3CC3)nn2)C[C@H]1c1ccc(OC)cc1	none
CCN(CC)CCOc1ccc(C(O)(Cc2ccc(Cl)cc2)c2ccc(C)cc2)cc1 (stereo unspecified)	LASV entry inh 25µM, Marburg entry 3.5µM
CCCCN1CCC(CCC(=O)c2cc(Cl)c(N)cc2OC)CC1	LASV entry inh 28µM!, Marburg entry 11µM
COc1cc(OC)c(OC)cc1CN1CCCC(c2nc(C)ncc2-c2ccc(F)cc2)C1 (stereo unspecified)	Marburg entry 11µM
CN(CCc1ccc(Cl)c(Cl)c1)[C@H]1CCCC[C@H]1N1CCCC1	LASV entry inh 18µM, Marburg entry 6.3µM
CC[C@@H]1CN2CCc3cc(OC)c(OC)cc3[C@H]2C[C@@H]1C[C@H]1NCCc2cc(OC)c(OC)cc21	LASV entry inh 0.32µM, Marburg entry inconclusive
CCOC(=O)C1=C(C)NC(C)=C(C(=O)OC)[C@@H]1c1cccc([N+](=O)[O-])c1	none
Cc1ccc(-c2cc(=O)c3cc(C)ccc3[nH]2)cc1	LASV entry inh inconclusive, Marburg entry 25µM
NC(Cc1ccc(O)c(O)c1)C(=O)O (stereo unspecified)	Marburg entry 1.6µM
CC(=O)c1ccc2c(c1)N(CCCN1CCC(CCO)CC1)c1ccccc1S2	Marburg entry 11µM
Cc1ccc(CN2C=CCCS2(=O)=O)cc1	none
NCCCCCCNS(=O)(=O)c1cccc2c(Cl)cccc12	LASV entry inh inconclusive, Marburg entry 18µM!
O=S1(=O)c2ccc(Br)cc2N2CCC[C@@H]2CN1Cc1ccc(Cl)cc1	Marburg entry inconclusive
CC(C)NC[C@H](O)COc1cccc2ccccc12	Marburg entry 16µM!
C=C/C(=C/C(=O)C[C@H](C)C[C@@H](C)CC[C@H](O)[C@H](C)C(=O)C[C@@H](O)[C@H](C)[C@@H](C)OC(=O)C[C@@H](O)C1=C(C)C(=O)OC1=O)CC	LASV entry inh 2µM, Marburg entry 2.5µM
CCCCCCCCCC(=O)O[C@H]1CC[C@H]2[C@@H]3CCC4=CC(=O)CC[C@]4(C)[C@H]3CC[C@]12C	none
N#Cc1cccc(Nc2nccc(-c3cnn4ncccc34)n2)c1	Marburg entry 0.025µM (no result: LASV entry inh)
Cc1cc(C)cc(CO[C@H]2C=C[C@@H](c3ccccc3)O[C@H]2CO)c1	none
C=CCNC1=C2C[C@@H](C)C[C@H](OC)[C@H](O)[C@@H](C)/C=C(\C)[C@H](OC(N)=O)[C@@H](OC)/C=C/C=C(\C)C(=O)NC(=CC1=O)C2=O	LASV entry inh 2.2µM, Marburg entry 1.8µM
COc1ccc([C@]23Cc4cc(OC)c(OC)cc4[C@H](O2)C2=C(CC(C)(C)CC2=O)O3)cc1	none
CN(CCc1ccc(Cl)c(Cl)c1)CC(O)COc1ccc(NS(C)(=O)=O)cc1 (stereo unspecified)	Marburg entry inconclusive
C=C(C)[C@H]1O[C@H]2CC[C@@]3(C)[C@@](O)(CC[C@H]4[C@@H]5OC(C)(C)[C@H]6C[C@@H]7C(=C)Cc8c(Cl)cc9[nH]c(c5c9c8[C@@]76O)[C@@]43C)[C@]23O[C@@H]3[C@H]1O	LASV entry inh 25µM, Marburg entry inconclusive
O=C(C1CCCCC1)N1C[C@@H](O)[C@@H](n2cc(C3CC3)nn2)C[C@@H]1c1ccc(Cl)cc1	none
